In the library only some 19% were active in any assay of this set; here they are far more common.
KB-V1 cytotox = KB-V1 MDR subline cytotoxicity; Potency, µM (titrated, usually from 46.1 µM), usual class: cytotoxic; actives 3.4% (n = 400,000); KB-V1 MDR cells viability, CellTiter-Glo, 72 h; AID 1347076; note: nearly all actives have a fitted effect of over 60% in size
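Cytotoxicity toward P-gp-expressing KB-V1 cells was determined as loss of CellTiter-Glo luminescence after 72 h at 37 degrees C. Compounds were tested in quantitative HTS format across a concentration range, with curves fitted to normalized data.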
DT40 TDP1 CPT = DT40-hTDP1 cell growth loss with CPT; chicken DT40 Tdp1-/-;hTDP1 cells + 20 nM CPT, ATP luminescence, 48 h; Potency, µM (series often up to 46.2 µM), actives largely listed as inhibitors; actives 12% (n = 420,000); AID 686979; note: nearly all actives have a fitted effect of over 55% in size
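Chicken DT40 Tdp1-/- cells stably complemented with human TDP1 were seeded at 400 cells/well in medium containing 20 nM camptothecin, exposed to pin-transferred compounds, and grown at 37 °C for at least 48 hr. Viability was read as ATP luminescence.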
KB-3-1 tox = KB-3-1 parental cell cytotoxicity | actives 1.4% (n = 400,000) | Potency, µM (series often up to 46.1 µM), most hits filed as cytotoxic | AID 1347075 | KB-3-1 viability, CellTiter-Glo ATP luminescence, 72 h; note: nearly all actives have a fitted effect of over 60% in size
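KB-3-1 cells, DMEM (no phenol red) + 10% FBS; compound by pin transfer, 72 h, 37 °C. Readout: CellTiter-Glo luminescence after 10 min. Data normalized, curve-fitted.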
HT1080 IDH1KD tx = HT-1080 IDH1 knockdown cell toxicity (counter line); AID 686971; HT-1080 IDH1 knockdown viability, ATP luminescence, 48 h; actives 2% (n = 360,000); Potency, µM (doses to about 46.1 µM), usual class: cytotoxic
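Assay cells: HT-1080 with IDH1 knockdown, 750 per well, RPMI/5% FBS. Exposure: 48 h at 37 °C following 2 h pre-incubation. Read: CellTiter-Glo luminescence; fitted concentration-response, curve class assigned.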
DT40 TDP1 no CPT = qHTS for Inhibitors of human tyrosyl-DNA phosphodiesterase 1 (TDP1): qHTS in cells in absence of CPT | DT40 Tdp1-/- hTDP1 cells, no CPT, ATP luminescence, 48 h | Potency, µM (doses to about 46.2 µM), actives largely listed as inhibitors | actives 15% (n = 420,000) | AID 686978, 2013; note: nearly all actives have a fitted effect of over 55% in size
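DT40 Tdp1-/-;hTDP1 cells, no CPT (DMSO vehicle only), 400 cells/well; compounds pin-transferred; ≥48 hr, 37 °C; CellTiter-Glo 30 min RT dark, luminescence read.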
HT1080-NT tox = kills 2HG-producing HT-1080-NT fibrosarcoma cells; HT-1080-NT fibrosarcoma viability, CellTiter-Glo ATP luminescence, 48 h; Potency, µM (top dose mostly 46.1 µM), actives largely listed as cytotoxic; actives 1.6% (n = 360,000); AID 686970;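 note: NT is the 2HG producing partner of a matched IDH1 knockdown line; nearly all actives have a fitted effect of over 55% in size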
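Toxicity toward the 2HG-producing NT line was scored as %Activity, normalised to DMSO and no-cell wells, from CellTiter-Glo luminescence after 48 hours' treatment.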
Numbers stand for hits; n = inactive; u = inconclusive; x = no result given; ! = repeats disagree; [ ] = dose if it differs, or a comment. Calls come from the whole dose curve; as a rule, active = well fitted curve in the direction sought with a large enough effect; inconclusive = small, poorly fitted or top-dose-only effect, or another doubt; inactive = no such curve, though single readings can be large; an effect the other way counts as inactive or inconclusive.

SMILES | KB-V1 cytotox | DT40 TDP1 CPT | KB-3-1 tox | HT1080 IDH1KD tx | DT40 TDP1 no CPT | HT1080-NT tox
O=C1/C(=C/c2ccccc2)SC(=S)N1C1CCS(=O)(=O)C1 (stereo not drawn) | n | 23.1µM | u | n | u | n
O=C(Nc1ccc(F)cc1)Nc1sccc1-c1nc2ccccc2s1 | n | u | n | 18µM | u | 16µM
CC(C)n1nc(C(=O)Nc2cccc(S(=O)(=O)NCc3ccco3)c2)c2ccccc2c1=O | 21µM | u | u | n | u | n
C/C=C/c1ccc(OC(C)[C@@H](O)c2ccc(O)c(OC)c2)c(OC)c1 (stereo partly drawn) | x | n[9.04 µM] | x | x | n[9.04 µM] | x
COC(=O)c1c(C)oc2ccc(N(C(=O)c3ccncc3)S(=O)(=O)c3cc(C)c(C)cc3C)cc12 | x | 10µM | x | x | 5.2µM | x
Cc1ccc2oc(C(=O)Nc3nc(-c4ccc(F)cc4)ns3)c(C)c2c1 | x | n | x | x | n | x
CCN(CC)S(=O)(=O)c1ccc(Cl)c(NC(=S)NC(=O)C2CCCC2)c1 | n | 23µM | n | u | 18µM | n[9.24 µM]
Cn1c(C(=O)NCCc2ccccc2)cc2c(=O)n3ccccc3nc21 | x | n | x | x | u | x
Cc1ccc(S(=O)(=O)Nc2cccc(-c3cn4cccc(C)c4n3)c2)cc1 | n | u | n | x | u | x
Cc1ccc(F)c(NC(=O)c2c(-c3ccccc3)noc2C)c1 | n | u | n | n | u | n
CC1=C(C(=O)N2CCCCC2)C(c2cccc(Cl)c2)n2c(nc3ccccc32)N1 (stereo not drawn) | n | 16.4µM | n | x | u | x
COc1ccccc1N(C)S(=O)(=O)c1ccc(C(=O)Nc2nccs2)cc1 | n | u | n | n | 6.51µM | n
CNc1sc(C(=O)c2ccc(F)cc2)c(N)c1-c1nc2ccccc2s1 | n | 5.2µM | n | 6.3µM | 7.3µM | 11µM
CN(C)CCNC(=O)C(=O)NCC(c1cccnc1)N1CCN(c2ccccc2)CC1 (stereo not drawn) | n | n | n | x | n | x
O=C1NC[C@H](Cc2ccc(O)cc2)N(C[C@@H]2CCCN2C[C@H](Cc2ccccc2)N2C[C@H](Cc3ccc(O)cc3)N(CC3CCCCC3)C(=O)C2=O)C1=O | n | u | n | n | u | n
COc1ccc(NC(=O)c2cc3ccc(O)cc3o/c2=N\O)cc1 | n | 4.1µM | u | u | u | u
COCCn1c(N)c(C(=O)OCc2ccccc2)c2nc3ccccc3nc21 | n | n | n | n | u | n
S=C(NCc1ccccn1)NN=Cc1ccccn1 | u | 0.15µM | n | u | 0.15µM | n
COc1ccc(-c2csc(N3CCN(C(=O)c4ccccc4)CC3)n2)cc1 | 16µM | u | n | n | u | n
Cc1cccc(NC(=O)Cn2c(=O)n(Cc3ccco3)c(=N)c3c4c(sc32)COC(C)(C)C4)c1 | n | u | n | n[9.24 µM] | u | n
Cc1ccc(C(=O)NC(=S)Nc2ccc(N3CCOCC3)cc2)c(C)c1 | u | n | n | n | 23.1µM | n
COc1ccc(CN(C)S(=O)(=O)c2nnc(NC(=O)C(C)C)s2)cc1OC | n | 12µM | u | x | 10µM | x
Cc1ccc(CSc2nnc([C@@H](N)C(C)C)o2)cc1 | n | x | n | x | x | x
C[C@@H]1CC=C[C@H]2[C@H]1C(=O)N(Cc1ccccc1)[C@H]2c1ccc2ccccc2c1/C=C/c1ccccc1 | u | u | n | n | u | n
Cc1ccc(-n2nc3c(N4CCC(C(=O)NC5CCCCC5)CC4)nnc(C)c3c2C)cc1 | n | u | n | x | 12µM | x
SMILES | KB-V1 cytotox | DT40 TDP1 CPT | KB-3-1 tox | HT1080 IDH1KD tx | DT40 TDP1 no CPT | HT1080-NT tox
c1cc(-c2ccncc2)ccn1 | n | 10µM | n | x | 16µM | x
CCc1nc(SCC(=O)Nc2cc(C)ccc2OC)c2c(C)c(C)sc2n1 | u | n | u | n | 15µM | n
CCOC(=O)C1=C(N)n2c(s/c(=C\c3cccs3)c2=O)=C(C(=O)OCC)C1c1cccs1 (stereo not drawn) | 13µM | 4.11µM | 10.3µM | 2.59µM | 6.51µM | u
COc1cccc(C(=O)N2CCC2(C)C(=O)NC(C)C)c1 (stereo not drawn) | n | n | n | n | u | n
O=[N+]([O-])c1cc(Br)c2c(c1)CCN2 | n | n | n | n | n | n
CC(=O)Nc1cccc(/C(C)=N/NC(=O)c2ccc(NS(=O)(=O)c3cccs3)cc2)c1 | n | n | n | n | n | n
Cc1ccc(C)c(NC(NC(=O)c2cccnc2)C(Cl)(Cl)Cl)c1 (stereo not drawn) | n | 23µM | n | n | 26µM | n
CC(=O)Nc1ccc(Oc2ccc([N+](=O)[O-])cc2Cl)cc1 | n | 10µM | n | n | u | n
COc1cc(NS(=O)(=O)c2ccc(-c3cc(C)no3)cc2)cc(OC)c1 | x | 1.84µM | x | x | 2.06µM | x
Cc1ccc(NC(=O)CSc2nc(-c3ccco3)cc(C(F)(F)F)n2)cc1C | 4.11µM | 2.31µM | 4.11µM! | 2.51µM | 3.66µM | 10µM
C/C(=N\NC(=O)c1ccccc1)c1c(C)[nH]n(-c2ccccc2)c1=O | n | 0.15µM | u | u | 0.41µM | n
Cc1cccc(C2CC3(CC(C)(C)NC(=S)N3)Oc3cc(O)ccc32)c1 (stereo not drawn) | n | 20.6µM | n | n | 13µM | n
CN1CCN(C(=O)Cn2ncc3c4ccccc4n(Cc4ccc(F)cc4)c3c2=O)CC1 | n | 15µM | n | x | 7.3µM | x
CCC(NC(=O)c1cc(COc2ccc(F)cc2Cl)on1)c1ccncc1 (stereo not drawn) | n | 23.1µM | n | u | 23.1µM | n
CCCCCn1c(NCc2ccc(OC)cc2)nc2ccccc21 | u | 16µM | u | x | 23µM | x
COc1ccc(NC(=O)CN(C)C(=O)c2ccccc2CCc2ccccc2)cc1 | n | n | n | n | n | n
O=C(CN1CCOCC1)Nc1ccccc1F | n | n | n | n | n | n
CC1CCCC(NC(=O)c2nn(C)c3c2CS(=O)(=O)c2ccccc2-3)C1C (stereo not drawn) | n | u | n | n | 9.2µM | n
C/C(=N\NC(=O)c1ccc(C)cc1)c1c(C)[nH]n(-c2ccccc2)c1=O | u | 4.6µM | u | 15µM | 4.1µM | u

Screening results as filed in PubChem BioAssay.
